Source: PubChem BioAssay (several laboratories)
Anthrax LF inh2: anthrax lethal factor protease inhibition. 360,000 tested, 0.12% active. multiplex microsphere protease cleavage assay, LF. inhibition, % at 10 µM
Target sequence (P15917 whole entry, looked up): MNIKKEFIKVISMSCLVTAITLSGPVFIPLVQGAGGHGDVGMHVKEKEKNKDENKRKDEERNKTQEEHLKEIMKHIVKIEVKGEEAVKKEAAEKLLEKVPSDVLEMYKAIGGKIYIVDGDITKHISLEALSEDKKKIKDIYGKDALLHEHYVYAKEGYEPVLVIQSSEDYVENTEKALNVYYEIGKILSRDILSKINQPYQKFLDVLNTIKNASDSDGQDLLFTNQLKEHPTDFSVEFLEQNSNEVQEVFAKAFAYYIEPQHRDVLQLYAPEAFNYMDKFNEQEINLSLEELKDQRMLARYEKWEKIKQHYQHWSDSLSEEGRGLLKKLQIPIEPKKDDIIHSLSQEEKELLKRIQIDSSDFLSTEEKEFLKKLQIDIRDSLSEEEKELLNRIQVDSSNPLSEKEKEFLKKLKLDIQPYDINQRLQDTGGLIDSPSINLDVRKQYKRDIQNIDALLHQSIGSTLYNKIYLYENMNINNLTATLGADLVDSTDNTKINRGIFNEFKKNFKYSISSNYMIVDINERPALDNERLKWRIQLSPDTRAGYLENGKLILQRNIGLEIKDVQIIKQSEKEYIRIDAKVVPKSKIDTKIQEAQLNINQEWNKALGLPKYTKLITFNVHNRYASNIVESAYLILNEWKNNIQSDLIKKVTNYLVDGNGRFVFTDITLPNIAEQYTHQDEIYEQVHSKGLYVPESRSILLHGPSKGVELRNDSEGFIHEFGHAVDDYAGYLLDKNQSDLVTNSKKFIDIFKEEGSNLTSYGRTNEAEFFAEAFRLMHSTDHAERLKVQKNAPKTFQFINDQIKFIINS
BoNT A protease: inhibitors of Botulinum neurotoxin A light chain protease; multiplex microsphere protease substrate cleavage, flow cytometry; inhibition, % at 10 µM; AID 588499; 360,000 tested, 0.17% active
MazEF act: increases E. coli MazEF RNase cleavage of RNA; AID 504720; FAM/BHQ RNA-DNA oligo cleavage fluorescence, 5 h; P0AE70; 350,000 tested, 0.32% active; activation, % at 20 µM; in the data active = activation above about 50%
VHR inh abs: blocks human VHR1 dual specificity phosphatase. P51452. AID 1654. 290,000 tested, 0.52% active. recombinant VHR phosphatase, pNPP absorbance. inhibition, % at 13.3 µM; in the data active = inhibition above about 50%
Autofluor counter: compound fluorescence in toxin protease inhibitor counterscreen | compound autofluorescence counterscreen, microsphere flow cytometry; active compounds read high | AID 624483 | 360,000 tested, 3.1% active | fluorescence intensity (test concentration not listed); in the data active = fluorescence intensity above about 16000; inconclusive = no clear call, values can overlap the other calls
BoNT-F LC inh: BoNT F light chain protease inhibition; Multiplex microsphere protease cleavage assay, flow cytometry; inhibition, % at 10 µM; 360,000 tested, 0.22% active; AID 588497; in the data active = inhibition above about 35%, passing the limit was not always enough; inconclusive = no clear call, values can overlap the other calls
Of the large screens only hits and unclear results are named; the others gave an inactive call. Compounds with a hit are over-represented: about 4% of the library has one in this group of screens. Cut-off read from the data, not from the text of the source, unless noted: active = inhibition above about 30%; inconclusive = no clear call, values can overlap the other calls; inactive = below that.

Oc1ccc(-c2cn3ccccc3n2)cc1O	BoNT-F LC inh inconclusive
C=CCn1c(SCc2c(F)cccc2Cl)nnc1-c1ccco1	Autofluor counter 16837
CC1=C/C(=C\c2ccc(Br)o2)C(=O)O1	none
CCNc1ccc(S(=O)(=O)N(C)C)cc1NCC(=O)Nc1ccccc1F	none
COCCCn1c(=S)[nH]c2ccc(N3CCOCC3)cc2c1=O	Autofluor counter 18662
CC(C)c1c(C#N)c(N)nc(SCC(=O)c2cc3ccccc3oc2=O)c1C#N	none
Cc1nnc(-c2cnn(C)c2N)n1Cc1ccccc1	none
COc1ccc2c(c1)CCc1c(C(=O)Nc3ccc(OC)c(OC)c3)noc1-2	Autofluor counter 20591
CCC1CCCCN1C(=O)N[C@@H](Cc1ccccc1)C(=O)O (stereo not given in full)	Autofluor counter 23663
Cc1cccc(Oc2cnn(C(C)(C)C)c(=O)c2Cl)c1	none
O=[N+]([O-])c1ccc(N2CCN(c3ccc(Cl)nn3)CC2)c(Cl)c1	Autofluor counter 20451
Cc1cnc(C(=O)Nc2ccc(C(C)C)cc2)cn1	none
O=C(c1ccccc1)N1CCCC(C(=O)N2CCCCCC2)C1 (stereo not given)	Autofluor counter 24585
O=C(CN(C(=O)CCC(=O)Nc1ccccn1)c1cccc(F)c1)NCc1ccc2c(c1)OCO2	none
O=C(Nc1ccc(C(=O)NCCCN2CCCCC2)cc1)C1=CSCCO1	VHR inh abs 57
C/C(=N\NC(=O)c1ccccc1[N+](=O)[O-])c1c(O)cc(C)oc1=O	none
CCOC(=O)c1cnc(-n2nc(C)cc2C)nc1Nc1ccc(C)cc1	BoNT A protease inconclusive, Autofluor counter inconclusive
CC1(C)Cc2nc3oc4c(=O)n(CC(=O)Nc5ccccc5)cnc4c3cc2CO1	none
CN[C@H](C)C(=O)NC[C@H]1O[C@@H](n2ccc(N)nc2=O)[C@H](O)[C@@H]1O	none (no result: VHR inh abs)
O=C(C1CC1)N1CCc2cc(Br)cc(S(=O)(=O)N3CCN(c4ccccn4)CC3)c21	none
CC1CCN(CCCCOc2ccccc2F)CC1	none
C=CCNC(=O)C(=O)NCC1CCCN1CC (stereo not given)	none
COc1ccc(CC(=O)Nc2c3c(nn2-c2ccccc2C)CS(=O)C3)cc1 (stereo not given)	Autofluor counter 20787
Cc1cc(C)c(C(=O)COC(=O)[C@H](C)Nc2ccc(C(F)(F)F)cc2[N+](=O)[O-])c(C)c1	Autofluor counter 21371
Cc1ccc(Cn2nnc3c(=O)[nH]c(C4CCCN(S(=O)(=O)c5ccccc5)C4)nc32)cc1 (stereo not given)	VHR inh abs 51
CC1(c2ccccn2)Nc2ccccc2-c2nc3ccccc3n21 (stereo not given)	Autofluor counter 22286
C=CCn1c(SCC(=O)NCCO)nc2sc(C)c(C)c2c1=O	none
O=C(O)c1ccc(Nc2nc(-c3cccnc3)cs2)cc1	VHR inh abs 53
CC1CCCC(NC(=O)CCn2c(=O)oc3ccccc32)C1C (stereo not given)	Autofluor counter 22573
COc1ccc(NC(=O)c2ccc(CN(c3cc(Cl)ccc3C)S(=O)(=O)c3ccccc3)cc2)cc1OC	Autofluor counter 20845
COc1cccc(-c2cc(C(=O)Nc3ccccc3SC)no2)c1	BoNT A protease inconclusive, Autofluor counter 16463
Cc1ccc2c(c1)CC1(CN2C)C(=O)NC(=O)N(c2ccccc2C)C1=O (stereo not given)	none
Cc1c([N+](=O)[O-])c(C(=O)N2CCCC2)nn1C	Autofluor counter 22515
Cc1nc(C)c(C(=O)O)c(-c2ccsc2)c1C(=O)O	none (no result: Anthrax LF inh2, BoNT A protease, Autofluor counter, BoNT-F LC inh)
O=C(O)C1CC=CCC1C(=O)NCc1ccc2c(c1)OCO2 (stereo not given)	Autofluor counter 23458
OCCN1CCN(C(=S)c2ccc(Br)cc2)CC1	BoNT A protease inconclusive, Autofluor counter 21663
Cc1ccc(NC(=O)C2CCN(S(C)(=O)=O)CC2)cc1	BoNT A protease inconclusive, Autofluor counter 22760
CC(C)(C)OC(=O)N1CCC(C(=O)Nc2ccc(C(=O)N3CCOCC3)cc2)CC1	none (no result: VHR inh abs)
COc1nc(-c2cccs2)cc(-c2ccc(C)cc2)c1C#N	Autofluor counter 21880
CCOc1ccc(-n2ccnc2SCC(=O)Nc2nnc(CC)s2)cc1	VHR inh abs 55
NC(=O)c1nsc(C(=O)N(Cc2ccc(F)cc2)C(C(=O)NC2CCCC2)c2ccco2)c1N (stereo not given)	none
COc1ccccc1-c1nnc(SCC(=O)NC2CCCCC2)o1	none
CSc1ncccc1C(=O)Nc1nc(C(C)(C)C)cs1	none
Cc1ccc(NC(=O)c2cccc(S(=O)(=O)N3CCc4ccccc4C3)c2)nc1	none (no result: VHR inh abs)
CC1(C)COC2(OC1)C(=O)Nc1ccccc12	none
Cc1cnc(C(=O)Nc2ccc(F)cc2)cn1	Autofluor counter 21955
CN(C)CCN1C(=O)C(=O)/C(=C(/O)c2ccc(F)cc2)C1c1ccccc1F (stereo not given)	Autofluor counter 22555
C(=N\NC1=Nc2cccc3cccc1c23)/c1ccccc1	MazEF act 509
CCOC(=O)c1cnc(-n2nc(C)cc2C)nc1Nc1cccc(C(=O)O)c1	Autofluor counter 21795
Cc1ccc(OC(F)F)c(NC(=O)Nc2cccc(C(F)(F)F)c2)c1	Autofluor counter 19099
COc1ccccc1C(=O)N/C(N)=N/c1nc2ccccc2o1	MazEF act 61
CCOC(=O)CSc1nc2c(c(=O)[nH]c(=O)n2C)n1Cc1ccccc1	BoNT-F LC inh inconclusive
Cc1ccc(NC(=O)N2CCC(C(=O)NCCC3=CCCCC3)CC2)cc1	Autofluor counter 16684
Cc1ccc2c(c1)sc1nc(=O)n(-c3cccc(Cl)c3)c(=O)n12	Autofluor counter 22395
O=C(Nc1cc(C(F)(F)F)cc(C(F)(F)F)c1)c1ccc(Cn2cc(C(F)(F)F)ccc2=O)cc1	BoNT A protease inconclusive, Autofluor counter 20069
N#Cc1c(NC(=O)CSC2=NCCS2)sc2c1CCCC2	Autofluor counter 16243
Cc1ccc(NS(=O)(=O)c2cccc(C(=O)NCC(c3cccs3)N(C)C)c2)cc1 (stereo not given)	none
Cc1nc(NC(C)c2ccccc2)c2c3c(sc2n1)CCC3 (stereo not given)	Autofluor counter 16604
CC(C)c1ccc(N2C(=O)C(Cl)=C(N3CCOCC3)C2=O)cc1	none
O=C(CCCN1C(=O)c2ccccc2C1=O)Nc1ccc(S(=O)(=O)N2CCCCC2)cc1	none
CCCCNC(=O)c1ccccc1SCc1c(C)noc1C	none
CC1CCCCN1CCCNC(=O)c1ccc(Br)cc1 (stereo not given)	VHR inh abs 57.6
O=C(COC(=O)c1ccc(S(=O)(=O)C(F)F)cc1)NC(=O)NC1CCCCC1	Autofluor counter inconclusive (no result: VHR inh abs)
c1ccc(-c2nnc3n2CCCC3)cc1	Autofluor counter 22320
O=C(CN1CCC(C(=O)c2ccc3c(c2)OCCO3)CC1)NCc1ccccc1	none
S=C(Nc1ccccc1)N1CCN(C2CCCCC2)CC1	none
COc1ccc(N2CCN(S(=O)(=O)c3c(C(=O)N4CCOCC4)c(C)n(C)c3C)CC2)cc1	VHR inh abs 51.2
COc1cc(OC)c(-c2nnc(-c3ccc(OC)c(OC)c3OC)o2)cc1OC	Autofluor counter 23443
O=C(NNC(=O)c1cc2cc(Br)ccc2oc1=O)c1ccc(O)cc1O	VHR inh abs 60
O=C(/C=C/Nc1cccc(C(F)(F)F)c1)C(F)(F)F	BoNT A protease inconclusive, Autofluor counter 20521
O=C(Nc1nccs1)c1cc2sccc2n1Cc1ccc(Cl)cc1	none
Cc1ccc(N2CCCn3c2cc(C)c(C#N)c3=O)cc1C	Autofluor counter 21058
CN(CCOC(=O)c1ccc2c(c1)OCO2)C(C)(C)C	none
